Compound activity (PubChem BioAssay)
Compounds with a hit are over-represented: about 21% of the library has one in this group of screens.
Shiga inhibitor – A qHTS for Small Molecule Inhibitors of Shiga Toxin. Vero cells, Shiga toxin protein synthesis inhibition reporter. inhibition, % at 38.7 µM. hit rate 9.2% among 290,000. AID 2315, 2010; in the data active means inhibition mostly above about 28%, no sharp cut-off; inactive means mostly below about 43%
Pf growth 96h – Primary qHTS for delayed death inhibitors of the malarial parasite plastid, 96 hour incubation; P. falciparum luciferase reporter growth, 96 h; Potency, µM (top dose mostly 28.7 µM), usual class: inhibitors; hit rate 6.9% among 320,000
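Two parasite generations (96 h, 37 C, 5% CO2) of compound exposure in infected erythrocytes (0.05% parasitemia, 2% hematocrit). Luciferase-reporter P. falciparum; decreased luminescence indicates inhibited growth, aimed at apicoplast-acting delayed death.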
Pf growth 48h – Primary qHTS for delayed death inhibitors of the malarial parasite plastid, 48 hour incubation; P. falciparum luciferase growth in erythrocytes, 48 h; Potency, µM (top dose mostly 28.7 µM), usual class: inhibitors; hit rate 5.9% among 310,000
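Parasite viability was followed by luminescence of a genomically integrated firefly luciferase. Cultures held 0.1% parasitemia at 2% hematocrit (final), incubated under 5% CO2 at 37 C.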
HCV inhibitor – qHTS Assay for Inhibitors of Hepatitis C Virus (HCV); Huh7.5.1 HCVcc-Cre infection, luciferase reporter, 44 h; hit rate 3.4% among 340,000; AID 651820, 2012; Potency, µM (doses to about 41.8 µM), hits mostly inhibitors
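Compounds are dispensed onto cells plated 4 h earlier at 1,000 per well, with HCVcc-Cre virus (about 0.5 moi) added next. Following 44 h of culture, luminescent signal is measured for 15 sec after 15 min with substrate at room temperature.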
AMA1-RON2 inh – qHTS for Inhibitors of AMA1-RON; Towards Development of Antimalarial Drug Lead: Primary Screen | Plasmodium falciparum AMA1 (3D7) - RON2 peptide interaction | AlphaScreen AMA1-biotinylated RON2 peptide binding | Potency, µM (series often up to 58.2 µM), most hits filed as inhibitors | hit rate 0.2% among 360,000 | AID 720542, 2013; further: nearly all actives have a fitted effect of over 45% in size
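AMA1 (3D7) with his tag at 25 nM final met compounds first, then biotinylated RON2 peptide at 25 nM; detection used donor plus acceptor beads, 10 µg/mL apiece, read by AlphaScreen after 30 min at room temperature.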
Cycloheximide cs – Cycloheximide Counterscreen for Small Molecule Inhibitors of Shiga Toxin. cell reporter, cycloheximide protein synthesis inhibition counterscreen. max response, %. hit rate 12% among 300,000; in the data active means max response mostly above about 13%, no sharp cut-off; inactive means mostly below about 14%; further: read at 38.3 µM for the half of the compounds with a filed dose
A number is an active result; [ ] = remark or other dose. Unless noted, the call rests on the fitted dose curve; in most records, active means well fitted curve in the direction sought with a large enough effect; inconclusive means small, poorly fitted or top-dose-only effect, or another doubt; inactive means no such curve, though single readings can be large; an effect the other way counts as inactive or inconclusive.

CC(NC(=O)COC(=O)c1cc(S(=O)(=O)N2CCOCC2)ccc1F)c1ccccc1 (stereo not drawn) was read as HCV inhibitor inactive and AMA1-RON2 inh inactive.
`COc1ccc2ccccc2c1-c1sc(Nc2ccccc2)n[n+]1-c1ccc(F)cc1` gave Shiga inhibitor inactive, Pf growth 96h inconclusive, Pf growth 48h inconclusive, HCV inhibitor inactive, AMA1-RON2 inh inactive and Cycloheximide cs inactive.
`CS(=O)(=O)N1N=C(c2ccco2)CC1c1ccc(Cl)cc1Cl` (stereo not drawn) gave Shiga inhibitor inactive, Pf growth 96h 5.22µM, Pf growth 48h inactive, HCV inhibitor inactive, AMA1-RON2 inh inactive and Cycloheximide cs inactive.
CCOC(=O)CNC(=O)Cn1c(C)cc2ccccc2c1=O was read as Shiga inhibitor inactive, Pf growth 96h inactive, Pf growth 48h inactive, HCV inhibitor inactive, AMA1-RON2 inh inactive and Cycloheximide cs inactive.
`O=C(NCc1cccnc1)C(=O)Nc1cc2c3c(c1)CC(=O)N3CCC2` gave Pf growth 96h inconclusive, Pf growth 48h inactive, HCV inhibitor inactive and AMA1-RON2 inh inactive.
CCOc1cc(/C=N/NC(=O)c2c(-c3ccccc3)noc2C)ccc1O was read as Shiga inhibitor inactive, Pf growth 96h inconclusive, Pf growth 48h inactive, HCV inhibitor inactive, AMA1-RON2 inh inactive and Cycloheximide cs inactive.
O=C(c1cccc(C(=O)N2CCN(c3ccccc3)CC2)c1)N1CCN(c2ccccc2)CC1 was read as Shiga inhibitor inactive, Pf growth 48h 13µM, HCV inhibitor inconclusive, AMA1-RON2 inh inactive and Cycloheximide cs inactive.
For CC(C)(C)CCN1CCC(CN2CCNC2=S)CC1 the results were AMA1-RON2 inh inactive.
For CC(=O)c1cccc(NC(=O)C2(C)Cc3c(-c4cccc(C(F)(F)F)c4)ccnc3O2)c1 (stereo not drawn) the results were AMA1-RON2 inh inactive.
Screening COc1ccc2cc(C(N)=O)c(=Nc3ccc(C)cc3)oc2c1 returned Shiga inhibitor inactive, Pf growth 96h inactive, Pf growth 48h inconclusive, HCV inhibitor inactive, AMA1-RON2 inh inactive and Cycloheximide cs inactive.
Screening COc1ccccc1-c1noc2c1C(=O)N(Cc1cn(-c3ccccc3OC)nn1)CC2 returned AMA1-RON2 inh inactive.
Screening COc1ccc(Nc2nc(-c3ccc(OC)cc3)c(CCC(=O)O)s2)cc1 returned Shiga inhibitor inactive, Pf growth 96h inactive, Pf growth 48h inactive, HCV inhibitor inactive, AMA1-RON2 inh inactive and Cycloheximide cs inactive.
Cn1cc(/C=C(\C#N)C(=O)Nc2ccccc2O)c2ccccc21 was read as Shiga inhibitor inactive, Pf growth 96h inconclusive, HCV inhibitor inconclusive, AMA1-RON2 inh inactive and Cycloheximide cs inactive.
N#Cc1ccc(CSc2nnc(-c3cccc(S(=O)(=O)N4CCCCC4)c3)o2)cc1 was read as Shiga inhibitor inactive, Pf growth 96h inconclusive, Pf growth 48h 13µM, HCV inhibitor inconclusive, AMA1-RON2 inh inactive and Cycloheximide cs inactive.
For CCOc1ccc(C(=O)N/N=C/c2cccc3cccnc23)cc1 the results were Shiga inhibitor inactive, Pf growth 96h inactive, Pf growth 48h inconclusive, HCV inhibitor inconclusive, AMA1-RON2 inh inconclusive and Cycloheximide cs 34.6.
O=C(COc1ccccc1Cc1ccccc1)Nc1cccnc1 was read as Pf growth 96h inconclusive, Pf growth 48h inactive, HCV inhibitor inactive and AMA1-RON2 inh inactive.
CCCCC[C@@H](/C=C/C1C(=O)C=C[C@H]1C/C=C\CCCC(=O)O)OC(C)=O (stereo partly drawn) was read as HCV inhibitor inactive[8.37 µM] and AMA1-RON2 inh inactive.
`CCOC(=O)Cn1cnc2c(cnn2-c2ccc(Cl)cc2)c1=O` gave Shiga inhibitor inactive, Pf growth 96h inconclusive, Pf growth 48h inconclusive, HCV inhibitor inactive, AMA1-RON2 inh inactive and Cycloheximide cs 36.
Screening CCCNC(=O)Cn1nc(-c2ccccc2OC)ccc1=O returned AMA1-RON2 inh inactive.
For COc1ccc(NC(=O)N2CCCC(C(=O)NCCc3ccccc3)C2)cc1 (stereo not drawn) the results were Shiga inhibitor 65, Pf growth 96h inactive, Pf growth 48h inactive, HCV inhibitor inactive, AMA1-RON2 inh inactive and Cycloheximide cs 34.
CC(=O)NC(=S)Nc1sc2c(c1C(N)=O)CCC(C)C2 (stereo not drawn) was read as Shiga inhibitor 52.9, Pf growth 96h inactive, Pf growth 48h inactive, HCV inhibitor inactive, AMA1-RON2 inh inactive and Cycloheximide cs 53.7.
For CCC(Oc1ccccc1C)C(=O)N1CCCN(C)CC1 (stereo not drawn) the results were Shiga inhibitor inactive, Pf growth 96h inactive, Pf growth 48h inactive, HCV inhibitor inactive, AMA1-RON2 inh inactive and Cycloheximide cs inactive.
Screening COc1cc(C(=O)Nc2ccc(NC(=O)c3ccccc3Cl)nc2)cc(OC)c1OC returned Shiga inhibitor inactive, Pf growth 96h inactive, Pf growth 48h 9.28µM, HCV inhibitor inconclusive, AMA1-RON2 inh inactive and Cycloheximide cs inactive.
Cc1ccc(S(=O)(=O)Oc2ccc(C3C4=C(CCCC4=O)N(CCC(=O)O)C4=C3C(=O)CCC4)cc2Cl)cc1 was read as Shiga inhibitor inactive, Pf growth 96h 3.3µM, Pf growth 48h 3.3µM, HCV inhibitor inactive, AMA1-RON2 inh inactive and Cycloheximide cs inactive.
Screening N#Cc1nc(-c2ccc(F)cc2)oc1N1CCCC1 returned Shiga inhibitor inactive, Pf growth 96h 0.294µM, Pf growth 48h inactive, HCV inhibitor inactive, AMA1-RON2 inh inactive and Cycloheximide cs inactive.
For c1csc(-c2nnc(N3CCCCCC3)c3ccccc23)c1 the results were Shiga inhibitor 77, Pf growth 96h inactive, Pf growth 48h inactive, HCV inhibitor inactive, AMA1-RON2 inh inactive and Cycloheximide cs 15.
O=C(Nc1ccc(N2CCCCC2)c(Cl)c1)c1ncn[nH]1 was read as Shiga inhibitor inactive, Pf growth 96h inactive[5.75 µM], Pf growth 48h 0.47µM, HCV inhibitor inactive, AMA1-RON2 inh inactive and Cycloheximide cs inactive.
`O=C(/C=C/c1ccccc1)Nc1scc(-c2ccccc2)c1C(=O)O` gave Shiga inhibitor 59, Pf growth 96h inconclusive, Pf growth 48h inactive, HCV inhibitor inactive, AMA1-RON2 inh inactive and Cycloheximide cs 30.
For O=C(Nc1ccccc1N1CCN(C(=O)c2ccccc2)CC1)c1cccc(Cl)c1 the results were Shiga inhibitor inactive, Pf growth 96h inconclusive, Pf growth 48h inconclusive, HCV inhibitor inconclusive, AMA1-RON2 inh inactive and Cycloheximide cs inactive.
CCCOc1ccccc1/C=C(\C#N)C(=O)Nc1cccnc1 was read as Shiga inhibitor 78, Pf growth 96h inactive, Pf growth 48h inactive, HCV inhibitor inactive, AMA1-RON2 inh inactive and Cycloheximide cs 34.
